Measurements published in PubChem BioAssay (NCI).
Compounds without any hit were thinned out: in the full panel of roughly 79,000, 15% have a hit. Values without a mark were called inactive. Active and inactive are the calls of the source. Rule as the data show it: active = growth inhibition above about 70%; inactive = the rest.

Experiments:
[1] = NCI Yeast Anticancer Drug Screen. Data for the rad52 strain (AID 147);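 also: 0% = growth of vehicle-treated control cultures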; details: S. cerevisiae rad52 mutant growth inhibition, hits give high values
How it was run: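 Genetically altered yeast (DNA damage repair defect) treated with compound; inhibition calculated relative to vehicle.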

[2] = NCI Yeast Anticancer Drug Screen. Data for the wt1 strain (AID 149);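 also: 0% = growth of vehicle-treated wt1 cultures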; details: S. cerevisiae wt1 strain (SPY 50644) growth inhibition, hits give high values
How it was run: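 Measured: growth of wt1 yeast under compound versus vehicle treatment, reported as inhibition.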

[3] = NCI Yeast Anticancer Drug Screen. Data for the rad50EPP+ strain (AID 151);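 also: 0% = growth of vehicle-treated control cultures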; details: S. cerevisiae rad50 mutant strain, hits give high values
How it was run: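 Strain rad50EPP+; compound exposure; % growth inhibition vs vehicle.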

[4] = NCI Yeast Anticancer Drug Screen. Data for the rad50 strain (AID 155);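 also: 0% = growth of vehicle-only cultures of the same strain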; details: S. cerevisiae rad50 strain growth inhibition, hits give high values
How it was run: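 Growth of the mutant yeast was measured after compound exposure and referenced to vehicle-treated cultures.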

[5] = NCI Yeast Anticancer Drug Screen. Data for the mec2-1 strain (AID 157); details: S. cerevisiae mec2-1 strain, hits give high values
How it was run: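 Cells of the genetically defined mec2-1 yeast strain are incubated with test compound. Inhibition of growth is calculated against vehicle-treated controls.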

[6] = NCI Yeast Anticancer Drug Screen. Data for the rad14 strain (AID 159);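 also: 0% = growth of vehicle-treated control cultures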; details: S. cerevisiae rad14 strain growth inhibition, hits give high values
How it was run: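 Here, inhibition of yeast growth was measured after compound exposure, using a strain with a genetic defect in DNA damage repair and vehicle-treated cultures as the reference.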

[7] = NCI Yeast Anticancer Drug Screen. Data for the sgs1 mgt1 strain (AID 161);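 also: 0% = growth of cultures given vehicle only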; details: S. cerevisiae sgs1 mgt1 strain, hits give high values
How it was run: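 Mutant yeast exposed to compound; growth scored against vehicle-only wells.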

[8] = NCI Yeast Anticancer Drug Screen. Data for the CLN2oe strain (AID 163);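 also: 0% = growth of vehicle-only control cultures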; details: S. cerevisiae CLN2oe strain, hits give high values
How it was run: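 Strain altered in cell-cycle control, incubated with compound; growth compared to solvent-treated controls.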

[9] = NCI Yeast Anticancer Drug Screen. Data for the cln2 rad14 strain (AID 165);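 also: 0% = growth equal to vehicle treated cultures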; details: S. cerevisiae cln2 rad14 strain, hits give high values
How it was run: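 The screen exposed genetically defined yeast (cln2 rad14) to test compounds and scored growth inhibition relative to vehicle-treated controls.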

[10] = NCI Yeast Anticancer Drug Screen. Data for the bub3 strain (AID 167); details: S. cerevisiae bub3 mutant strain, hits give high values
How it was run: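 Whole-cell yeast assay. The mutant strain was incubated with compounds, and growth inhibition was determined by comparison with vehicle-treated cells.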

[11] = NCI Yeast Anticancer Drug Screen. Data for the wt2 strain (AID 169);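 also: 0% = growth of vehicle-treated yeast cultures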; details: S. cerevisiae wt2 strain growth inhibition, hits give high values
How it was run: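 Steps: yeast strain treated with compound; growth recorded; inhibition calculated relative to cultures given vehicle alone.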

[12] = NCI Yeast Anticancer Drug Screen. Data for the mlh1 strain (AID 171);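 also: 0% = growth of vehicle-treated control cultures of the same strain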; details: S. cerevisiae mlh1 strain growth inhibition, hits give high values
How it was run: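 Yeast screen: mutant strain plus compound, growth scored against vehicle control wells.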

[13] = NCI Yeast Anticancer Drug Screen. Data for the sgs1 strain (AID 173);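 also: 0% = growth of vehicle-only control cultures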; details: S. cerevisiae sgs1 mutant, hits give high values
How it was run: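 Inhibition of yeast growth served as the measure. The mutant strain was treated with each compound, and growth was normalised to cultures receiving vehicle alone.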

[14] = NCI Yeast Anticancer Drug Screen. Data for the mlh1 rad18 strain (AID 175); details: S. cerevisiae mlh1 rad18 strain growth inhibition, hits give high values
How it was run: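 Compound-treated yeast growth, normalised to vehicle controls. Strain bears defined DNA repair mutations.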

[15] = NCI Yeast Anticancer Drug Screen. Data for the rad18 strain (AID 177); details: S. cerevisiae rad18 mutant growth inhibition, hits give high values
How it was run: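 Inhibition values reflect reduced yeast growth compared with vehicle-treated controls, using a strain engineered with a DNA damage repair defect.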

[16] = NCI Yeast Anticancer Drug Screen. Data for the mgt1 strain (AID 153); details: S. cerevisiae mgt1 mutant growth inhibition, hits give high values
How it was run: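 Read-out: yeast growth inhibition vs vehicle control. Strain mgt1, drawn from a panel altered in DNA damage repair or cell cycle control.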

[17] = at 5.0 µM (retest, dose inferred, filed as 0.5)
[18] = at 50.0 µM (retest, dose inferred, filed as 5.0)

Nc1cc2ccccc2cc1N gave a growth inhibition ([1]; at 1.2 µM) of -47%, a growth inhibition ([1]; at 3.7 µM) of -35% and a growth inhibition ([1]; at 11.0 µM) of -41%. It also gave a growth inhibition ([1]; at 33.0 µM) of -39%, a growth inhibition ([1]; at 100.0 µM) of 25% and a growth inhibition ([2]; at 1.2 µM) of -28%. The growth inhibition ([2]; at 3.7 µM) was -14%, the growth inhibition ([2]; at 11.0 µM) was -17% and the growth inhibition ([2]; at 33.0 µM) was 3%. The growth inhibition ([2]; at 100.0 µM) was 20%, the growth inhibition ([3]; at 1.2 µM) was -37% and the growth inhibition ([3]; at 3.7 µM) was -13%. The growth inhibition ([3]; at 11.0 µM) was 40%, the growth inhibition ([3]; at 33.0 µM) was 59% and the growth inhibition ([3]; at 100.0 µM) was 76% (active). The growth inhibition ([4]; at 1.2 µM) was -33%, the growth inhibition ([4]; at 3.7 µM) was -23% and the growth inhibition [4, 17] was 14%. The growth inhibition ([4]; at 11.0 µM) was -26%, the growth inhibition ([4]; at 33.0 µM) was 12% and the growth inhibition [4, 18] was 17%. For the same molecule, the growth inhibition ([4]; at 50.0 µM) was 89.3% (active), the growth inhibition ([4]; at 100.0 µM) was 63% and the growth inhibition ([5]; at 1.2 µM) was -41%. For the same molecule, the growth inhibition ([5]; at 3.7 µM) was -45%, the growth inhibition [5, 17] was 4% and the growth inhibition ([5]; at 11.0 µM) was -46%. The growth inhibition ([5]; at 33.0 µM) was -35%, the growth inhibition [5, 18] was 15% and the growth inhibition ([5]; at 50.0 µM) was 91.5% (active). For the same molecule, the growth inhibition ([5]; at 100.0 µM) was -15%, the growth inhibition ([6]; at 1.2 µM) was -15% and the growth inhibition ([6]; at 3.7 µM) was -17%. It also gave a growth inhibition ([6]; at 11.0 µM) of -13%, a growth inhibition ([6]; at 33.0 µM) of -16% and a growth inhibition ([6]; at 100.0 µM) of 6%. For the same molecule, the growth inhibition [7, 17] was 19%, the growth inhibition [7, 18] was 26% and the growth inhibition ([7]; at 50.0 µM) was 88.7% (active). For the same molecule, the growth inhibition ([8]; at 1.2 µM) was 10%, the growth inhibition ([8]; at 3.7 µM) was 4% and the growth inhibition ([8]; at 11.0 µM) was 4%. The growth inhibition ([8]; at 33.0 µM) was 23%, the growth inhibition ([8]; at 100.0 µM) was 45% and the growth inhibition [9, 17] was 21%. For the same molecule, the growth inhibition [9, 18] was 70% (active), the growth inhibition ([9]; at 50.0 µM) was 90.1% (active) and the growth inhibition ([10]; at 1.2 µM) was -35%. It also gave a growth inhibition ([10]; at 3.7 µM) of -36%, a growth inhibition [10, 17] of 25% and a growth inhibition ([10]; at 11.0 µM) of -30%. For the same molecule, the growth inhibition ([10]; at 33.0 µM) was -38%, the growth inhibition [10, 18] was 95% (active) and the growth inhibition ([10]; at 50.0 µM) was 90.5% (active). The growth inhibition ([10]; at 100.0 µM) was 24%, the growth inhibition ([11]; at 1.2 µM) was -18% and the growth inhibition ([11]; at 3.7 µM) was -18%. It also gave a growth inhibition ([11]; at 11.0 µM) of -25%, a growth inhibition ([11]; at 33.0 µM) of -34% and a growth inhibition ([11]; at 100.0 µM) of -28%. For the same molecule, the growth inhibition ([12]; at 1.2 µM) was -22%, the growth inhibition ([12]; at 3.7 µM) was -22% and the growth inhibition ([12]; at 11.0 µM) was -18%. For the same molecule, the growth inhibition ([12]; at 33.0 µM) was -11%, the growth inhibition ([12]; at 100.0 µM) was 16% and the growth inhibition ([13]; at 1.2 µM) was 13%. It also gave a growth inhibition ([13]; at 3.7 µM) of 20%, a growth inhibition ([13]; at 11.0 µM) of 16% and a growth inhibition ([13]; at 33.0 µM) of 33%. For the same molecule, the growth inhibition ([13]; at 100.0 µM) was 63%, the growth inhibition [14, 17] was 6% and the growth inhibition [14, 18] was 40%. The growth inhibition ([14]; at 50.0 µM) was 90.8% (active), the growth inhibition ([15]; at 1.2 µM) was -22% and the growth inhibition ([15]; at 3.7 µM) was -26%. It also gave a growth inhibition ([15]; at 11.0 µM) of -16%, a growth inhibition ([15]; at 33.0 µM) of -1% and a growth inhibition ([15]; at 100.0 µM) of 46%.

For O=C1C=CC(=Nc2cccc3c2-c2ccccc2C3=O)O1, the growth inhibition ([1]; at 1.2 µM) was 3%, the growth inhibition ([1]; at 3.7 µM) was 16% and the growth inhibition ([1]; at 11.0 µM) was 67%. For the same molecule, the growth inhibition ([1]; at 33.0 µM) was 97% (active), the growth inhibition ([1]; at 100.0 µM) was 98% (active) and the growth inhibition ([2]; at 1.2 µM) was -2%. For the same molecule, the growth inhibition ([2]; at 3.7 µM) was 8%, the growth inhibition ([2]; at 11.0 µM) was 42% and the growth inhibition ([2]; at 33.0 µM) was 99% (active). The growth inhibition ([2]; at 100.0 µM) was 99% (active), the growth inhibition ([3]; at 1.2 µM) was 4% and the growth inhibition ([3]; at 3.7 µM) was 24%. For the same molecule, the growth inhibition ([3]; at 11.0 µM) was 61%, the growth inhibition ([3]; at 33.0 µM) was 89% (active) and the growth inhibition ([3]; at 100.0 µM) was 97% (active). For the same molecule, the growth inhibition ([16]; at 1.2 µM) was 1%, the growth inhibition ([16]; at 3.7 µM) was 17% and the growth inhibition ([16]; at 11.0 µM) was 71% (active). The growth inhibition ([16]; at 33.0 µM) was 99% (active), the growth inhibition ([16]; at 100.0 µM) was 99% (active) and the growth inhibition ([5]; at 1.2 µM) was 6%. For the same molecule, the growth inhibition ([5]; at 3.7 µM) was 23%, the growth inhibition [5, 17] was 36% and the growth inhibition ([5]; at 11.0 µM) was 75% (active). The growth inhibition ([5]; at 33.0 µM) was 99% (active), the growth inhibition [5, 18] was 99% (active) and the growth inhibition ([5]; at 50.0 µM) was 99.5% (active). For the same molecule, the growth inhibition ([5]; at 100.0 µM) was 99% (active), the growth inhibition ([6]; at 1.2 µM) was 5% and the growth inhibition ([6]; at 3.7 µM) was 18%. For the same molecule, the growth inhibition ([6]; at 11.0 µM) was 94% (active), the growth inhibition ([6]; at 33.0 µM) was 99% (active) and the growth inhibition ([6]; at 100.0 µM) was 98% (active). The growth inhibition [7, 17] was 36%, the growth inhibition [7, 18] was 99% (active) and the growth inhibition ([7]; at 50.0 µM) was 99.6% (active). The growth inhibition ([8]; at 1.2 µM) was -3%, the growth inhibition ([8]; at 3.7 µM) was 5% and the growth inhibition ([8]; at 11.0 µM) was 60%. For the same molecule, the growth inhibition ([8]; at 33.0 µM) was 99% (active), the growth inhibition ([8]; at 100.0 µM) was 98% (active) and the growth inhibition [9, 17] was 14%. The growth inhibition [9, 18] was 99% (active), the growth inhibition ([9]; at 50.0 µM) was 98.7% (active) and the growth inhibition ([10]; at 1.2 µM) was -7%. The growth inhibition ([10]; at 3.7 µM) was 0%, the growth inhibition [10, 17] was 14% and the growth inhibition ([10]; at 11.0 µM) was 72% (active). For the same molecule, the growth inhibition ([10]; at 33.0 µM) was 97% (active), the growth inhibition [10, 18] was 99% (active) and the growth inhibition ([10]; at 50.0 µM) was 99.7% (active). The growth inhibition ([10]; at 100.0 µM) was 98% (active), the growth inhibition ([11]; at 1.2 µM) was -3% and the growth inhibition ([11]; at 3.7 µM) was 12%. For the same molecule, the growth inhibition ([11]; at 11.0 µM) was 79% (active), the growth inhibition ([11]; at 33.0 µM) was 99% (active) and the growth inhibition ([11]; at 100.0 µM) was 99% (active). For the same molecule, the growth inhibition ([12]; at 1.2 µM) was 7%, the growth inhibition ([12]; at 3.7 µM) was 18% and the growth inhibition ([12]; at 11.0 µM) was 84% (active). The growth inhibition ([12]; at 33.0 µM) was 99% (active), the growth inhibition ([12]; at 100.0 µM) was 99% (active) and the growth inhibition ([13]; at 1.2 µM) was 7%. For the same molecule, the growth inhibition ([13]; at 3.7 µM) was 25%, the growth inhibition ([13]; at 11.0 µM) was 83% (active) and the growth inhibition ([13]; at 33.0 µM) was 99% (active). For the same molecule, the growth inhibition ([13]; at 100.0 µM) was 99% (active), the growth inhibition [14, 17] was 28% and the growth inhibition [14, 18] was 99% (active). The growth inhibition ([14]; at 50.0 µM) was 85% (active), the growth inhibition ([15]; at 1.2 µM) was 8% and the growth inhibition ([15]; at 3.7 µM) was 23%. The growth inhibition ([15]; at 11.0 µM) was 83% (active), the growth inhibition ([15]; at 33.0 µM) was 99% (active) and the growth inhibition ([15]; at 100.0 µM) was 98% (active).
